Data as given in PubChem BioAssay (NCATS).
Calls of active or inactive are those of the source. Calls follow the shape of the full dose curve.

Assay: qHTS drug screen for cell cycle checkpoint inhibitors in PARPi-resistant BRCA-mutant ovarian cancer cell lines. (AID 1963452)
Conditions: PEO1/OlaR viability, CellTiter-Glo luminescence, 96 h, stronger effect = lower value
Excerpt: Women's Malignancies Branch, Center for Cancer Research (CCR),
National Cancer Institute (NCI), National Institutes of Health (NIH), Bethesda, MD
Poly (ADP-ribose) polymerase inhibitors (PARPis) have changed the treatment paradigm in breast cancer gene (BRCA) - mutant high-grade serous ovarian carcinoma (HGSC). However, most patients eventually develop resistance to PARPis, highlighting an unmet need for improved therapeutic strategies. Using high-throughput drug screens, we identified ataxia telangiectasia and rad3-related protein/checkpoint kinase 1 (CHK1) pathway inhibitors as cytotoxic and further validated the activity of the CHK1 inhibitor (CHK1i) prexasertib in PARPi-sensitive and -resistant BRCA-mutant HGSC cells and xenograft mouse models. CHK1i monotherapy induced DNA damage, apoptosis, and tumor size reduction. We then conducted a phase 2 study (NCT02203513) of prexasertib in patients with BRCA-mutant HGSC. The treatment was well tolerated but yielded an objective response rate of 6% (1 of 17; one partial response) in patients with previous PARPi treatment. […] BRCA reversion mutation in previously PARPi-treated BRCA-mutant patients was not associated with resistance to CHK1i.
Among others, 1082 oncology drugs, both approved and investigational, were prioritized based on their status in clinical trial development. […] Drugs with average Z-AUC values less than -1.0 in all three cell lines were classified as "hits" resulting in 151 oncology drug hits. The screen also confirmed cross-resistance between olaparib and other PARPis (rucaparib, niraparib, and talazoparib) in PARPi-resistant PEO1/OlaR and PEO4.
[1] G. L. Lin, K. M. Wilson, M. Ceribelli, B. Z. Stanton, P. J. Woo, S. Kreimer, E. Y. Qin, X. Zhang, J. Lennon, S. Nagaraja, P. J. Morris, M. Quezada, S. M. Gillespie, D. Y. Duveau, A. M. Michalowski, P. Shinn, R. Guha, M. Ferrer, C. Klumpp-Thomas, S. Michael, C. McKnight, P. Minhas, Z. Itkin, E. H. Raabe, L. Chen, R. Ghanem, A. C. Geraghty, L. Ni, K. I. Andreasson, N. A. Vitanza, K. E.Warren, C. J. Thomas, M. Monje, Therapeutic strategies for diffuse midline glioma from high-throughput combination drug screening. Sci. Transl. Med. 11, (2019).
[2] T. M. Yamamoto, A. McMellen, Z. L. Watson, J. Aguilera, R. Ferguson, E. Nurmemmedov, T. Thakar, G. L. Moldovan, H. Kim, D. M. Cittelly, A. M. Joglar, E. P. Brennecke, H. Wilson, K. Behbakht, M. J. Sikora, B. G. Bitler, Activation of Wnt signaling promotes olaparib resistant ovarian cancer. Mol. Carcinog. 58, 1770 - 1782 (2019).
PROTOCOL TABLE (as described by Inglese J, Shamu CE and Guy RK. 2007)
SEQUENCE No. (e.g., 1, 2, 3, etc.); […] (e.g., Cells, Incubation, Reagent, etc.); VALUE; DESCRIPTION.
1; Compounds; 20nL; 1536-well white tissue culture-treated plates.
2; Cells; 5 uL; PEO1, PEO4, and PEO1/OlaR cells at 600 cells per well.
3; Incubation; 96 hr; 37C, 95% humidity, 5% CO2.
4; Reagent; 3 uL; CellTiter-Glo (Promega).
5; Incubation; 15 min; room temperature.
6; Detection; Luminescence, PHERAstar (BMG Labtech) plate reader.
NOTES (numbers refer to Sequence numbers above)
1. MIPE 5.0 compounds were acoustically dispensed by Echo Acoustic Liquid Handler (Beckman Coulter Life Sciences). Each compound was plated at an 11-point concentration range with 1:3 dilution. Bortezomib, a proteasome inhibitor (final concentration, 20 uM), was used as a positive.
2. PEO1, PEO4, and PEO1/OlaR were trypsinized and dispensed in 5 uLof growth medium using a Multidrop Combi dispenser at a density of 600 cells per well to allow compounds to be present during the exponential growth phase.
3. Plates were incubated for 96 hours at standard incubator conditions and covered by a stainless steel gasketed lid to prevent evaporation.
4. Three microliters of CellTiter-Glo (Promega) were added to each well.
5. Plates were incubated at room temperature for 15 min with a stainless-steel lid in place.
6. Luminescence readings were taken using PHERAstar (BMG Labtech). […]

[1] = measured here: PEO1 parental Z-AUC

Compound: C#C[C@]1(O)C=C[C@H]2[C@@H]3CCC4=CC(=O)CC[C@@H]4[C@H]3CC[C@@]21CC
- Z-AUC: 1.19 (inactive)
- Z-AUC [1]: 1.82
- Z-AUC (measured here: PEO4 Z-AUC): 1.32

Compound: C[C@@H]1C[C@@H]([C@H](O)CC2CC(=O)NC(=O)C2)C(=O)[C@@H](C)C1
- Z-AUC: 0.13 (inactive)
- Z-AUC [1]: -0.0615
- Z-AUC (measured here: PEO4 Z-AUC): 0.0418

Compound: C[C@]12CC[C@H](O)CC1=CC[C@@H]1[C@@H]2CC[C@]2(C)C(=O)CC[C@@H]12
- Z-AUC: 1.09 (inactive)
- Z-AUC [1]: 0.516
- Z-AUC (measured here: PEO4 Z-AUC): 0.608

Compound: COc1ccc(C(=O)N2CCCC2=O)cc1
- Z-AUC: -0.603 (inactive)
- Z-AUC [1]: 0.111
- Z-AUC (measured here: PEO4 Z-AUC): -0.65

Compound: C[C@@H]1CC[C@H]2[C@@H](C)C(=O)O[C@@H]3O[C@@]4(C)CC[C@@H]1[C@]32OO4
- Z-AUC: 1.33 (inactive)
- Z-AUC [1]: 0.931
- Z-AUC (measured here: PEO4 Z-AUC): 1.15

Compound: O=C(O)c1nn(Cc2ccc(Cl)cc2Cl)c2ccccc12
- Z-AUC: 0.664 (inactive)
- Z-AUC [1]: 0.662
- Z-AUC (measured here: PEO4 Z-AUC): 0.605

Compound: C[C@@H]1O[C@@H](O[C@@H]2C=C3CC[C@@H]4[C@H](CC[C@]5(C)[C@@H](c6ccc(=O)oc6)CC[C@]45O)[C@@]3(C)CC2)[C@H](O)[C@H](O)[C@H]1O
- Z-AUC: -2.1 (inactive)
- Z-AUC [1]: -2.52
- Z-AUC (measured here: PEO4 Z-AUC): -2.14
